# An excerpt weighted towards active compounds, which were near 0.85% of everything screened.
# IDH1 R132H inh – qHTS for Inhibitors of mutant isocitrate dehydrogenase 1 (IDH1): qHTS. Potency, µM (doses to about 76.6 µM), for inactives: at the highest dose activity change, negative = inhibition, hits mostly inhibitors. IDH1-R132H enzyme, NADPH consumption, diaphorase/resazurin fluorescence. actives 0.093% (n = 390,000). Isocitrate dehydrogenase [NADP] cytoplasmic (Homo sapiens), O75874; further: potency means the concentration at half of the fitted maximal effect; on the % scale 0 is the no-effect control and ±100 the full control effect; nearly all actives have a fitted effect of over 65% in size
#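 IDH1-R132H (0.5 ug/mL dispensed) in pH 7.5 Tris buffer was preincubated 30 min with compound, then given a substrate mix of 0.016 mM NADPH and 2 mM alpha-KG for 80 min at room temperature; remaining NADPH was read by diaphorase/resazurin fluorescence.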
# GRP78 ERSR act – qHTS for Inducers of the Endoplasmic Reticulum Stress Response (ERSR) in Human Glioma: qHTS | actives 0.02% (n = 420,000) | U87-MG GRP78 promoter luciferase reporter, 16 h | Potency, µM, inactives show at the highest dose activation, usual class: activators; further: potency means the concentration at half of the fitted maximal effect; series mostly up to about 76 µM; % of control where 0% means no effect; nearly all actives have a fitted effect of over 35% in size
#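 Stably transfected U87-MG human glioma cells carrying a GRP78-based luminescent sensor were seeded at 1000 cells/well, pin-dosed with compounds and incubated 16 h. Luciferase reagent was then added, and end-point luminescence was read after 10 min at room temperature.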
# GLS inhibitor – qHTS for Inhibitors of Glutaminase (GLS); Glutaminase kidney isoform, mitochondrial (Homo sapiens), O94925; AID 624170, 2012; Potency, µM (doses to about 45.5 µM), for the others: top-dose activity change, negative = inhibition, most hits filed as inhibitors; actives 0.21% (n = 410,000); GLS enzymatic activity, qHTS titration; further: potency means the concentration at half of the fitted maximal effect; on the % scale 0 is the no-effect control and ±100 the full control effect
# Target sequence (O94925 whole entry, looked up, canonical isoform): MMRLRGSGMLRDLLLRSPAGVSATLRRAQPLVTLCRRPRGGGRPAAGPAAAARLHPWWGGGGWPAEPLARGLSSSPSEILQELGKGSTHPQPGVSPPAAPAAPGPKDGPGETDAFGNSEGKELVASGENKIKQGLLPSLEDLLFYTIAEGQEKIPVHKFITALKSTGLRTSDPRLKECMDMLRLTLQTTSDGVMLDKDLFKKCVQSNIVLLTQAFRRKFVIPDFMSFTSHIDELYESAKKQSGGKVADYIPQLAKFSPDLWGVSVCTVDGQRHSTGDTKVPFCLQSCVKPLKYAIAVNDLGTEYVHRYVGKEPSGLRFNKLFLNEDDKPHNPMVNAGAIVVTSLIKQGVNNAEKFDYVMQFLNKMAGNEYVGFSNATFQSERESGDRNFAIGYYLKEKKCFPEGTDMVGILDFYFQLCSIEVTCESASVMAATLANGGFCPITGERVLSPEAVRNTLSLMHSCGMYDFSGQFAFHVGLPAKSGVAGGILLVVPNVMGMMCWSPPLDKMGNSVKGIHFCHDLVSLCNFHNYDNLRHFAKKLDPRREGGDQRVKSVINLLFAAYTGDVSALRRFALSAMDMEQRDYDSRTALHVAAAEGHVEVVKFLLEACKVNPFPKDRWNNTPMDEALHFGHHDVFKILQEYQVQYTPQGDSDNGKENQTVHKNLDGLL
#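 Human kidney-isoform GLS in 45 mM KH2PO4 pH 8.2, 0.02% Tween-20, with compound, started with 1mM L-Glutamine (added stock). Glutamate oxidase/HRP/Amplex red coupled fluorescence read at start and after 30 min at RT.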
# Mm-Cpn inhibitor – Inhibitors of TCP-1 ring complex (TRiC) of Methanococcus maripaludis (MmCpn): qHTS | Chaperonin Mm-Cpn (Methanococcus maripaludis) | purified Mm-Cpn ATPase, ADP Transcreener TR-FRET | Potency, µM (titrated, usually from 76.9 µM), without a hit: at the highest dose activity, negative = inhibition, usual class: inhibitors | actives 0.031% (n = 330,000) | AID 504842, 2011; further: potency means the concentration at half of the fitted maximal effect; on the % scale 0 is the no-effect control and ±100 the full control effect; nearly all actives have a fitted effect of over 80% in size
#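 Reaction buffer contained 30 mM Tris pH 7.4, 100 mM KCl, 5 mM MgCl2 and 1 mM DTT. Mm-CPN (25 nM final) hydrolysed 10 uM ATP over 30 min at 37°C; ADP was read by HTRF.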
# Akt phos inh – HTS Assay for Inhibitors of Akt Phophorylation: Primary Screen; Neuro2A IGF-stimulated pAkt S473 HTRF, 20 min; hits give low values; activity change, % for hits at 50 µM; actives 0.32% (n = 360,000); AID 651550, 2012; in the data active means activity change below about -80%; inconclusive means mostly about -51% to -80%; further: on the % scale 0 is the no-effect control and ±100 the full control effect
#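 Neuro2A cells in DMEM with 0.5% FBS, overnight at 37 deg C, given compound at single 50 µM final, then IGF (6 nM final) for 20 min at 37 deg C. Lysed; phospho-Akt Ser473 by HTRF after 24 h, 665/615 ratio.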
# CCT modulator – High-Throughput Screening for Modulators of Cytosolic Chaperonin Activity; purified chaperonin ATPase assay, HTRF ADP detection, 30 min; activity change, % (concentration not given with the values), hits read low; actives 0.3% (n = 360,000); in the data active means activity change below about -30%; further: on the % scale 0 is the no-effect control and ±100 the full control effect
#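 ATPase activity: ADP formed was measured by HTRF Transcreener (665/615 nm ratio) after 30 min at 37 deg C with 10 uM ATP. Compounds screened at one 76 uM concentration against 40 or 20 nM TRiC in Tris pH 7.4/KCl/MgCl2/DTT buffer.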
# * = called active by the depositor; i = inactive; u = inconclusive; x = not tested or not shown; ! = repeats disagree. Unless noted, the call rests on the fitted dose curve; in most records, active means well fitted curve in the direction sought with a large enough effect; inconclusive means small, poorly fitted or top-dose-only effect, or another doubt; inactive means no such curve, though single readings can be large; an effect the other way counts as inactive or inconclusive.
SMILES,IDH1 R132H inh,GRP78 ERSR act,GLS inhibitor,Mm-Cpn inhibitor,Akt phos inh,CCT modulator
C=CCOc1ccc(C(c2c(C(=O)O)[nH]c3ccccc23)c2c(C(=O)O)[nH]c3ccccc23)cc1,-6.4%,-4.6%,81.4%,1.2%,i,1.3
O=C(Cc1c[nH]c2ccccc12)N1CCC(n2c(C3CCCO3)nc3cc(C(F)(F)F)ccc32)CC1 (configuration not stated),x,-2.6%,x,x,x,x
O=c1c2ccccc2sn1-c1ccccc1F,-4.6%,-10.3%,7.94µM*,x,i,-2.4
O=C1CCN(C(=O)Nc2cccc(Cl)c2)N1,3.2%,3.7%,48.0%,0.0%,-120.0%*,-2.1
COC[C@@H](c1ccc(C(F)(F)F)cc1)N1CCN(C2(C)CCN(C(=O)c3c(C)ncnc3C)CC2)C[C@@H]1C,x,-2.7%,-0.6%,x,x,x
COc1ccc(S(=O)(=O)c2c(C)c(NS(=O)(=O)c3ccccc3)cc(C)c2O)cc1,-7.7%,-2.2%,3.16µM*!,0.6%,i,-0.1
CN(C)CC(C)(C)CNC(=O)c1cnn(-c2ncc3c(n2)-c2ccccc2CC3)c1-c1ccco1,x,5.7%,x,x,x,x
Cc1cc(C)c(NC(=O)CN)c(C)c1,19.8%,-6.9%,0.891µM*,-0.1%,i,-4.1
O=C(CC(c1ccco1)C1CCCCC1=O)c1ccco1 (configuration not stated),5.0%,-4.7%,-11.4%,0.1%,i,-37.9*
CC(=O)Nc1ccc2c(=O)n(-c3ccccc3)sc2c1,-5.3%,-12.9%,6.31µM*,x,i,-2.0
CN(C)c1nc(N(C)C)nc(N(C#N)CCOc2ccccc2)n1,2.4%,0.4%,1.7%,1.8%,-110.6%*,0.6
CCN(CC)c1ccc(/C=N/N2CCOCC2)c(O)c1,2.8%,3.2%,12.6µM*,-2.3%,i,1.7
CNC(=S)N1N=C(c2ccc(C)cc2)CC1c1ccc(N(C)C)cc1 (configuration not stated),-0.7%,-1.0%,17.8%,25.1µM*,i,0.4
O=C(Nc1cccc(-c2cn3ccccc3n2)c1)c1cc2ccccc2oc1=O,6.6%,1.2%,-4.6%,-3.9%,i,-60.7*
CSc1nc(C)c2c(n1)N(c1ccc(O)cc1)CC2,-0.5%,1.2%,4.7%,-1.9%,i,1.4
COc1cc(Cn2c(=O)c3c(OC)c(C)cnc3n(C)c2=O)cc(OC)c1,-3.9%,-4.8%,4.4%,-5.1%,i,-51.9*
COc1ccccc1C1CN(Cc2cccc(O)c2)Cc2ccccc2O1 (configuration not stated),x,-6.3%,x,x,x,x
CNC(=O)C[C@H]1C(=O)N(CCc2ccccc2)C[C@@H]1c1ccc(OC)cc1,-0.6%,-1.8%,-3.5%,x,i,-2.3
Cc1ccc(C(C(=O)NC2CCCC2)N(C(=O)CCC(=O)Nc2cc(C)on2)c2ccccc2)cc1 (configuration not stated),3.9%,-3.9%,0.1%,0.3%,i,1.9
CN(C(=O)C1CCN(S(=O)(=O)c2cccc3nonc23)CC1)C1CCCCC1,-4.2%,-2.2%,4.0%,1.1%,i,-1.7
CC(=O)Nc1ccc(S(=O)(=O)N=S(C)C)cc1,5.6%,-3.2%,9.1%,-1.9%,i,-6.4
O=S(=O)(NCc1nnc2n1CCN(Cc1ccccc1Cl)CC2)c1ccccc1,x,-1.4%,x,x,x,x
CC(C)C[C@@H](C)C(=O)N(Cc1ccccc1)c1ccccc1,12.2%,-3.1%,-8.2%,0.0%,i,-0.6
CC1CCCCN1CCCNC(=O)c1nn(C)c2c1CS(=O)(=O)c1ccccc1-2 (configuration not stated),1.8%,-4.6%,-17.0%,-2.2%,i,-2.9
O=C(/C=C/c1ccc(O)c(O)c1)c1ccccc1O,4.5%,u,5.62µM*,-23.0%,i,-2.1
SMILES,IDH1 R132H inh,GRP78 ERSR act,GLS inhibitor,Mm-Cpn inhibitor,Akt phos inh,CCT modulator
S=c1[nH]nc(COc2ccccc2)n1C1CCCCC1,6.9%,-4.2%,-15.9%,-0.1%,-100.6%*,0.5
Cc1cnc(-n2ncc(C(=O)NCCc3ccncc3)c2-c2cccs2)nc1-c1ccc(F)cc1,x,-2.4%,x,x,x,x
COc1ccc(CN2CCC(n3cc(C(=O)N4CCCC4)nn3)CC2)c(OC)c1C,x,-0.3%,x,x,x,x
O=C(CSc1nnc(-c2cccnc2)o1)Oc1ccccc1,13.9%,-3.3%,25.8%,-2.3%,i,-1.3
COc1ccccc1Nc1nc(N)nc(CN2CCN(c3ccccc3F)CC2)n1,-5.9%,-4.8%,11.3%,1.6%,i,-1.6
O=C(CSc1ccc2ccccc2c1)NCCc1ccc(O)c(O)c1,-0.6%,u,1.41µM*,-5.6%,i,-0.8
COc1ccnc2c1c(=O)n(Cc1ccc(Cl)cc1)c(=O)n2C,3.8%,-5.7%,u,-16.4%,i,1.3
CCC(C)NS(=O)(=O)c1ccc(OCC(=O)NCc2ccc3c(c2)OCO3)cc1 (configuration not stated),-4.6%,-5.0%,-6.8%,0.5%,i,-2.4
Cn1cc(CN2CCC(C3(c4ccccn4)NC(=O)N(CC4CCCO4)C3=O)CC2)c2ccccc21 (configuration not stated),x,0.6%,x,x,x,x
CCCC[C@@H](CC)COC(=O)C[C@H](C(=O)OC[C@H](CC)CCCC)S(=O)(=O)O,x,-5.6%,-8.3%,x,x,x
CCOc1cccc(/C(O)=C2/C(=O)C(=O)N(Cc3cccnc3)C2c2ccco2)c1 (configuration not stated),7.1%,3.2%,23.2%,0.8%,-115.9%*,-0.4
CCC1(C)NC(C(=O)O)Cc2c1[nH]c1ccccc21 (configuration not stated),0.9%,-2.5%,-2.8%,1.8%,i,-39.5*
O=C(NCC1Cc2cc(F)cc(-c3cnccn3)c2O1)c1cccc(Cl)c1 (configuration not stated),x,-0.5%,x,x,x,x
CCOc1cc(S(=O)(=O)NCCc2ccc(OC)c(OC)c2)c(OCC)cc1-n1cnnn1,4.2%,-5.1%,-3.1%,1.1%,i,-0.7
N#CC1=C(N)OC2=C(C(=O)CC(c3ccco3)C2)C1c1ccc(OCc2c(F)cccc2Cl)cc1 (configuration not stated),-1.8%,2.2%,-8.8%,-12.2%,-112.2%*,2.2
O=c1c2ccccc2c(C=NCCCN2CCOCC2)c(O)n1Cc1ccccc1,2.2%,1.3%,1.3%,-0.1%,i,2.2
CCOC(=O)C1=C(C)N(C2CCCCC2)C(=O)C1,15.1%,-2.9%,15.2%,-0.8%,-101.2%*,-1.5

# Screens: PubChem BioAssay, National Center for Advancing Translational Sciences (NCATS)
